Screening results: PubChem BioAssay, several laboratories
Hits are enriched below; roughly 2.4% of the tested compounds scored in any of these assays.
PREPL inhibitor – PREPL enzyme inhibitors, primary screen, biochemical, fluorescence polarization; AID 2751, 2010; inhibition, % at 5.96 µM; recombinant PREPL, fluorescence polarization activity-based probe; 320,000 compounds, 0.68% hits; in the data active = inhibition above about 43%;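 also: 0% = enzyme with DMSO and 100% = wells lacking enzyme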
PP5 primary – PP5 phosphatase inhibitors, primary screen, biochemical, fluorescence; Serine/threonine-protein phosphatase 5 (Homo sapiens), P53041; 320,000 compounds, 0.18% hits; purified PP5c, OMFP substrate fluorescence; inhibition, % at 6.7 µM; AID 1987, 2009;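 active = inhibition above the campaign's mean inhibition across all tested compounds plus 3 SD, cut at about 9.5% in these data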;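 also: 0% = DMSO only and 100% = 100 µM cantharidin control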
PP1 counter – PP1-alpha phosphatase inhibitors, primary screen, counter-screen for PP5 inhibitor project, biochemical, fluorescence, OMFP substrate, single point; Serine/threonine-protein phosphatase PP1-alpha catalytic subunit (Homo sapiens), P62136; purified PP1alpha; inhibition, % at 6.7 µM; 320,000 compounds, 0.9% hits;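 active = inhibition above the mean inhibition of all tested compounds plus 3 SD, computed separately for each screening campaign, cut at about 15% in these data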
NadD block – inhibitors of S. aureus NadD, primary screen, biochemical, colorimetric, uHTS | Nicotinate-nucleotide adenylyltransferase NadD (Staphylococcus aureus N315) | purified NadD enzyme, colorimetric absorbance read-out | inhibition, % at 20 µM | 360,000 compounds, 0.78% hits | AID 602399, 2012; in the data active = inhibition above about 26%
Rpn11 block – Rpn11 (PSMD14) deubiquitinase inhibitors, primary screen, biochemical, fluorescence polarization, uHTS; 26S proteasome non-ATPase regulatory subunit 14 (Homo sapiens), O00487; human 26S proteasome, Ub4-pepOG fluorescence polarization; 20S core pre-blocked with epoxomicin; inhibition, % at 20 µM; 360,000 compounds, 0.59% hits;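 active = inhibition at 20 µM, scaled to each plate's controls, above about 33%, limit read from the data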
PP1 confirm – PP1 phosphatase inhibitors, confirmation, biochemical, fluorescence, OMFP substrate, triplicate; shares compounds with PP1 counter; purified PP1alpha; AID 2358, 2010; 1,900 compounds, 52% hits; inhibition, % at 6.7 µM;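 active = mean PP1 inhibition above a set limit taken from the earlier primary screen, cut at about 15% in these data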
PP5 inh counter – PP5 phosphatase inhibition by PP1 hits, confirmation, counter-screen for PP1 inhibitor project, biochemical, fluorescence, triplicate; shares compounds with PP1 counter; purified PP5c, OMFP fluorescence; inhibition, % at 6.7 µM; 1,900 compounds, 4% hits; AID 2360, 2010;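 active = mean PP5 inhibition over triplicate wells above about 9.5% taken from the earlier PP1 screen, limit read from the data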
Rpn11 confirm – Rpn11 (PSMD14) deubiquitinase inhibitors, confirmation, biochemical, fluorescence polarization, single concentration | shares compounds with Rpn11 block | purified human 26S proteasome, Ub4-pepOG fluorescence polarization; proteasome pretreated with epoxomicin | inhibition, % at 20 µM | 1,900 compounds, 29% hits
MMP-2 counter – MMP-2 enzyme inhibition, confirmation, counter-screen for RPN11 inhibitor project, biochemical, fluorescence, single concentration; shares compounds with Rpn11 block; recombinant MMP-2, FRET peptide cleavage fluorescence; inhibition, % at 20 µM; 1,900 compounds, 4% hits; AID 602330, 2012;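 also: human MMP-2 activated beforehand with APMA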
Target sequence (P08253 whole entry, looked up): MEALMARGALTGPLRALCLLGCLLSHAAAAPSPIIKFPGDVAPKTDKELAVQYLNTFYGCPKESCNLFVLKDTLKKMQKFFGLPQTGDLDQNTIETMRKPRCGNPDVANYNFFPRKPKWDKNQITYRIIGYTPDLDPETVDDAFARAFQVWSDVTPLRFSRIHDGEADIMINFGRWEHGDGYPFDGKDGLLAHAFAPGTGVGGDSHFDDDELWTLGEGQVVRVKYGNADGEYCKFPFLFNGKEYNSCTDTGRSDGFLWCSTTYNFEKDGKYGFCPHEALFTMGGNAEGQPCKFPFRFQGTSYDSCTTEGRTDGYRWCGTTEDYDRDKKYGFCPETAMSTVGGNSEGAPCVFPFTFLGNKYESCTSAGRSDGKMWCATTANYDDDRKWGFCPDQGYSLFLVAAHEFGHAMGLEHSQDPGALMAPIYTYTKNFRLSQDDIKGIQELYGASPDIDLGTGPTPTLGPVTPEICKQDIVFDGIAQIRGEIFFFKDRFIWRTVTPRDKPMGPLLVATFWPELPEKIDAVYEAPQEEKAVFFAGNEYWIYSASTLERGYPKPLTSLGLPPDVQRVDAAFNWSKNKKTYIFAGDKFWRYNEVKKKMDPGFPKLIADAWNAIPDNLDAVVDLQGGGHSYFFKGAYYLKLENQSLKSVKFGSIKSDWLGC
Thrombin FP – bovine thrombin protease inhibition, confirmation, counter-screen for Rpn11 inhibitor project, biochemical, fluorescence polarization, single concentration. 1,900 compounds, 13% hits. inhibition, % at 20 µM. AID 602333, 2012. shares compounds with Rpn11 block. bovine thrombin cleavage of Ub4-pepOG;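 active = mean inhibition at least 40% at 20 µM, or signal 3 deviations below plate average, so some actives read negative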;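 also: plate controls were thrombin with DMSO for no effect and buffer wells lacking thrombin for full effect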
NadD inh conf – inhibitors of S. aureus NadD, confirmation, biochemical, colorimetric, single concentration; purified S. aureus NadD, colorimetric enzyme assay; inhibition, % at 20 µM; 2,000 compounds, 13% hits; shares compounds with NadD block; in the data active = inhibition mostly above about 42%, no sharp cut-off; inactive = mostly below about 42%
* marks the source's active call; other numbers are inactive results; . = no result shown. Rule as the data show it, unless noted: active = inhibition above about 40%; inactive = the rest.

SMILES | PREPL inhibitor | PP5 primary | PP1 counter | NadD block | Rpn11 block | PP1 confirm | PP5 inh counter | Rpn11 confirm | MMP-2 counter | Thrombin FP | NadD inh conf
OC(Cc1cccc(Br)c1)c1ncc(-c2cccc(C(F)(F)F)c2)[nH]1 (centres undefined) | . | . | . | -1.1 | 8.7 | . | . | . | . | . | .
COc1cccc(C(=O)NCc2ccc(-c3nc4ccccc4s3)cc2)c1 | -1.9 | -2.0 | -1.1 | 3.4 | -0.8 | . | . | . | . | . | .
O=C(CCN1C(=O)S/C(=C\c2cccs2)C1=O)Nc1nccs1 | 16.9 | 0.2 | 0.9 | 4.8 | 8.7 | . | . | . | . | . | .
CC1(C(=O)NS(=O)(=O)C2CC2)CCCN(C(=O)c2cccs2)C1 (centres undefined) | . | . | . | 3.3 | -0.1 | . | . | . | . | . | .
CCN(CC)C(=O)C1=C(C)N(CCC2=CCCCC2)C(=O)C(CC(=O)NC(c2ccccc2)c2ccccc2)C1 (centres undefined) | . | . | . | 2.0 | 0.7 | . | . | . | . | . | .
Cc1ccccc1CSc1nc(C(C)(C)C)cc(=O)[nH]1 | -7.8 | 2.7 | -4.0 | -2.5 | 3.1 | . | . | . | . | . | .
Cc1ccc2cc(CN(c3cccc(C)c3C)S(=O)(=O)c3ccccc3)c(=O)[nH]c2c1 | -12.4 | 3.3 | -4.3 | 17.0 | 0.4 | . | . | . | . | . | .
Cc1ccc(C2CC(c3cccs3)=NN2C(=O)CSc2nc(=O)n3ccc(C)cc3n2)cc1 (centres undefined) | 11.4 | -1.9 | 22.4* | 38.0* | 8.5 | 15.8* | 2.0 | . | . | . | 51.0*
COc1cccc(CN2CC(C(=O)NCCc3ccccc3C(F)(F)F)CCC2=O)c1 (centres undefined) | -2.3 | -0.2 | 1.7 | 3.3 | -1.9 | . | . | . | . | . | .
O=C(Nc1cccc(S(=O)(=O)NC2=NCCC2)c1)c1cc(-c2ccco2)nc2ccccc12 | 15.0 | 1.0 | 25.5* | 67.5* | . | 5.9 | -4.9 | . | . | . | 78.3*
COC(=O)C/C(C)=N/Nc1ccc(S(=O)(=O)N2CCCC2)cc1[N+](=O)[O-] | -1.2 | 3.6 | -3.6 | -1.5 | -3.0 | . | . | . | . | . | .
Cc1cc2oc(C(=O)Nc3ccc(S(=O)(=O)Nc4nccs4)cc3)cc(=O)c2cc1Cl | -4.9 | -1.3 | 38.9* | 64.5* | -1.4 | 31.1* | -3.0 | . | . | . | 23.3
O=C(COC(=O)/C=C/c1ccc(Br)o1)Nc1ccc2[nH]c(=O)[nH]c2c1 | 22.8 | 2.9 | 20.6* | 29.1* | 40.2 | 25.3* | 3.4 | . | . | . | 1.8
O=c1c(Cl)c(N/N=C/c2ccc(Br)cc2)cnn1-c1ccccc1 | -21.6 | 3.9 | 24.1* | 4.3 | 96.5* | 21.9* | -2.6 | 46.6* | -26.3 | 12.9 | .
CCOc1ccc(NC(=O)c2cccc(-n3cccc3)c2)cc1S(=O)(=O)N1CCOCC1 | 19.0 | 4.1 | 21.5* | 32.2* | -333.3 | 22.7* | 1.2 | . | . | . | 30.4
CCN(CC)CCOC(=O)c1ccc(N/C=C(/C#N)c2nc(-c3ccc(OC)cc3)cs2)cc1 | 36.7 | 1.0 | 59.8* | 31.6* | 59.2* | 6.0 | -1.4 | 55.0* | -143.5 | 76.7* | -7.5
N=C1/C(=C\c2ccc(-c3cccc(C(=O)O)c3)o2)C(=O)N=C2SC=C(c3ccccc3)N12 | 23.5 | 0.9 | 44.9* | 48.8* | 107.8* | 31.9* | -2.2 | 149.4* | 26.7 | 50.8* | .
CCOC(=O)c1c(C)[nH]c(C)c1S(=O)(=O)NCC(=O)Nc1ccccn1 | -1.7 | -0.6 | -0.2 | 2.4 | 1.5 | . | . | . | . | . | .
COc1ccccc1/C=C/C=N/n1c(-c2cc(-c3ccccc3)n[nH]2)n[nH]c1=S | 8.0 | 2.4 | 21.7* | 35.7* | 11.7 | 27.1* | 3.1 | . | . | . | 33.2
Cc1c(NC(=O)c2cccc(-c3cc4ccccc4oc3=O)c2)cccc1-c1nc2ncccc2o1 | -40.9 | 1.0 | 23.4* | 47.5* | 137.9* | 30.8* | 0.4 | 109.5* | -27.4 | 0.5 | 4.5
Cc1cc(N2CCCC2)ccc1/C=N/n1cnnc1 | 37.7 | 1.9 | 17.6* | 12.9 | 47.1* | 0.9 | -6.6 | -22.7 | -58.6 | -12.1 | .
Nc1c(C(=O)Nc2nc3ccccc3s2)sc2nc(-c3cccs3)ccc12 | 10.2 | 1.1 | 30.9* | 33.6* | 29.4 | 31.6* | -0.9 | . | . | . | 23.3
Oc1ccc(Cl)cc1/C=C/c1ccc2cccc(O)c2n1 | . | . | . | 2.9 | 1.9 | . | . | . | . | . | .
COc1ccc(CCNc2ccc(C(CC(N)=O)NC(=O)Cc3ccc(Br)cc3)cc2[N+](=O)[O-])cc1 (centres undefined) | -64.5 | -4.9 | 17.7* | -1.3 | 54.6* | 26.0* | -3.3 | 16.1 | -21.2 | -20.4 | .
Nc1[nH]c(C(=O)c2ccccc2)c(-c2ccc(Br)cc2)c1C(=O)NCCc1c[nH]c2ccccc12 | . | . | . | 26.5 | . | . | . | . | . | . | .
SMILES | PREPL inhibitor | PP5 primary | PP1 counter | NadD block | Rpn11 block | PP1 confirm | PP5 inh counter | Rpn11 confirm | MMP-2 counter | Thrombin FP | NadD inh conf
S=c1[nH]nc(-c2cc(-c3ccccc3)n[nH]2)n1/N=C/C=C/c1ccccc1 | -7.5 | 5.2 | 22.8* | 32.6* | 6.9 | 16.9* | 0.4 | . | . | . | 19.1
COc1cc(/C=C2\SC(=O)N(CC(=O)Nc3ccc(C)cc3)C2=O)cc(Cl)c1OCC(=O)O | -6.3 | -0.2 | 42.8* | 25.3 | 87.2* | 45.9* | -4.5 | 4.4 | -11.8 | 24.9 | .
CCCNC(=O)C1(C)CCCN(Cc2ccc(C(F)(F)F)cc2)C1 (centres undefined) | . | . | . | -5.0 | -2.4 | . | . | . | . | . | .
COC(=O)c1cc(NC(=O)CN(C)C2CCS(=O)(=O)C2)cc(C(=O)OC)c1 (centres undefined) | 11.2 | . | . | -1.2 | 1.4 | . | . | . | . | . | .
O=C(N/N=C/c1ccncc1)c1cccc(NC(=O)c2ccc(Cl)cc2)c1 | -0.4 | 1.3 | 30.7* | 3.6 | 73.1* | 12.1 | -1.4 | 47.0* | -1.1 | 0.3 | .
NS(=O)(=O)c1ccc(N/N=C/c2cn(-c3ccccc3)nc2-c2cccs2)c([N+](=O)[O-])c1 | 3.6 | 0.9 | 26.3* | 36.3* | 2.1 | 26.2* | 0.4 | . | . | . | -5.8
Cc1cccc(N2CC(C(=O)Nc3nnc(SCC(=O)Nc4cc(C)on4)s3)CC2=O)c1 (centres undefined) | -2.2 | -1.1 | 27.3* | 74.4* | 17.3 | 26.5* | -3.1 | . | . | . | 0.4
